Bioassay records from PubChem BioAssay.
TDP1 cell CPT: growth inhibition of DT40 Tdp1-/-;hTDP1 cells with camptothecin (screen for TDP1 inhibitors). chicken DT40 Tdp1-/-;hTDP1 cells + 20 nM CPT, ATP luminescence, 48 h. Potency, µM (series often up to 46.2 µM), for inactives: at the top dose activity change, negative = growth inhibition, most hits filed as inhibitors. hit rate 12% among 420,000; note: nearly all actives have a fitted effect of over 55% in size
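Cell growth measured by CellTiter-Glo luminescence after a minimum 48 h, 37 C compound exposure with 20 nM CPT in Tdp1-knockout DT40 cells stably expressing hTDP1, seeded 400/well; qHTS titration format.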
RORg inh: ROR gamma (mouse) transcription inhibition; Potency, µM (highest dose often 53.6 µM), for inactives: top-dose activity change, negative = inhibition, usual class: inhibitors; P51450; Drosophila S2 Gal4-RORgamma UAS-luciferase reporter, 20 h; AID 2551; hit rate 5.4% among 310,000; note: nearly all actives have a fitted effect of over 60% in size
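ROR gamma transcriptional activity was tracked as Gal4-UAS luciferase output in stably transfected Drosophila Schneider cells, with compound added 1 hr before 700 uM copper sulfate induction and a 20 hr ambient-temperature incubation.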
ELG1 DNA repair: ELG1-dependent DNA repair inhibition. HEK293T ELG1-luciferase reporter, luminescence, 16 h; DNA damage induced by 5-fluorouridine. Potency, µM (doses to about 46.1 µM), without a hit: top-dose activity change, negative = inhibition, hits mostly inhibitors. hit rate 2.3% among 330,000. AID 504467; note: nearly all actives have a fitted effect of over 55% in size
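Quantitative HTS, concentration-response format. 2,000 cells/well co-treated with 5-fluorouridine and compound, 16 hr in 5% CO2 at 37 °C; ONE-Glo luminescence read after 30 min.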
VP16 counter: counter-screen for ROR gamma inhibitors: Gal4-VP16 reporter | AID 2546 | Potency, µM (highest dose often 53.6 µM), without a hit: at the highest dose activity, negative = inhibition, most hits filed as inhibitors | Drosophila S2 Gal4-VP16 UAS-luciferase, luminescence, 20 h | hit rate 3.5% among 310,000;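 note: Gal4-VP16 expression switched on by copper sulfate through the metallothionein promoter; nearly all actives have a fitted effect of over 50% in size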
TDP1 cell noCPT: qHTS for Inhibitors of human tyrosyl-DNA phosphodiesterase 1 (TDP1): qHTS in cells in absence of CPT; DT40 Tdp1-/- hTDP1 cells, no CPT, ATP luminescence, 48 h; Potency, µM (titrated, usually from 46.2 µM), without a hit: top-dose activity change, negative = growth inhibition, most hits filed as inhibitors; hit rate 15% among 420,000; AID 686978, 2013; note: nearly all actives have a fitted effect of over 55% in size
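Compound effects on proliferation are scored in DT40 Tdp1-/-;hTDP1 cells in the absence of CPT. ATP levels (CellTiter-Glo luminescence) are recorded after a ≥48 hr, 37 °C incubation.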
ALOX12 inh: inhibitors of human 12S-lipoxygenase ALOX12; hit rate 1.1% among 580,000; P18054; Potency, µM (top dose mostly 108 µM), for inactives: at the highest dose activity change, negative = inhibition, usual class: inhibitors; purified 12hLO, xylenol orange hydroperoxide absorbance; AID 1671190
Target sequence (P18054 whole entry, looked up): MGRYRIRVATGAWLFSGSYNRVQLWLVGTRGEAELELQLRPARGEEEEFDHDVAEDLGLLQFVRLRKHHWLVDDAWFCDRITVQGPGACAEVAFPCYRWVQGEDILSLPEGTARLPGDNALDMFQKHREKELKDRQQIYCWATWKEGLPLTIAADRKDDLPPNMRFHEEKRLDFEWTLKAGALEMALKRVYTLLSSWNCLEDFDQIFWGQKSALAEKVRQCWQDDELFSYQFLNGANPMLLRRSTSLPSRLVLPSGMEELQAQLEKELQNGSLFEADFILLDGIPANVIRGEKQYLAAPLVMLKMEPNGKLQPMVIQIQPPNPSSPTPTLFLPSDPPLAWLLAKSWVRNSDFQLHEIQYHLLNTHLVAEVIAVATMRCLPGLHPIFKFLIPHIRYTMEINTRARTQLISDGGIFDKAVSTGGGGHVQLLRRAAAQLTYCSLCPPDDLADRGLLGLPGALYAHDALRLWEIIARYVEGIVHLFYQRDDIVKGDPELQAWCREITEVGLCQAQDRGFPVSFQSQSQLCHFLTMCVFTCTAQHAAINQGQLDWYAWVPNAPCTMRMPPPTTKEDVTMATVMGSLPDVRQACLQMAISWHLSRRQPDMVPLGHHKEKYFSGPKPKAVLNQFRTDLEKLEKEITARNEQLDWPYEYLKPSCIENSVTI
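Purified human 12hLO (150 nM final) in 25 mM Hepes, 0.01% Triton X-100, pH 7.0 was preincubated 15 min at room temperature with compound. Then 40 uM arachidonic acid was added, 30 min. Hydroperoxide was read by Fe-XO absorbance ratio 573/405 nm.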
Numbers without * were called inactive; ? = inconclusive; / = no result shown; ! = not active in a repeat; [ ] = another dose, or the depositor's remark. Compounds with a hit are over-represented: about 15% of the library has one in this group of screens. Calls come from the whole dose curve; as a rule, active = well fitted curve in the direction sought with a large enough effect; inconclusive = small, poorly fitted or top-dose-only effect, or another doubt; inactive = no such curve, though single readings can be large; an effect the other way counts as inactive or inconclusive. % is set by controls: 0 for no effect and ±100 for the full control effect; potency is the fitted concentration of half-maximal effect.

SMILES	TDP1 cell CPT	RORg inh	ELG1 DNA repair	VP16 counter	TDP1 cell noCPT	ALOX12 inh
CC(=O)c1c(C)oc2ccc(N(C(=O)c3ccncc3)S(=O)(=O)c3ccccc3)cc12	-26%	?	?	4%	?	-8%
COc1ccc(C=NNC(=S)NN=Cc2ccc(OC)c(OC)c2)cc1OC	7.3µM*	/	/	/	12µM*	?
COc1ccc(N(C(=O)CNC(=O)c2ccco2)C(C(=O)NC2CCCCC2)c2ccco2)cc1 (stereo not drawn)	-16%	-8%	1%	2%	-4%	0%
O=C(Nc1oc2ccccc2c(=O)c1-c1ccc(F)cc1)c1cccc([N+](=O)[O-])c1	/	/	/	/	/	2%
O=C(CC1CCCCC1)Nc1ccc2c(c1)-c1ccccc1C2	/	/	/	/	/	15%
Cc1ccc(S(=O)(=O)N2CC3(O)CN(C(=O)OC(C)C)N(C(=O)OC(C)C)CC3(OC(=O)NCC3CCCCC3)C2)cc1 (stereo not drawn)	16µM*	/	/	/	?	?
CC1CCCCC1NC(=O)CCCn1c(=S)[nH]c2ccsc2c1=O (stereo not drawn)	0%	18µM*	10%	?	1%	-11%
CSc1ncc(C(=O)Nc2ccc(Cl)cc2)c(C)n1	12%	?	8%	-6%	?	-30%
Cc1c(C(=O)N(C)C2CCCCC2)sc2ncnc(N3CCN(c4ccccc4F)CC3)c12	18µM*	15%	?	-14%	18µM*	/
O=C(CSc1nc(Nc2ccccc2)nc(N2CCOCC2)n1)Nc1ccccc1Cl	16µM*	-30%	?	10%	11µM*	-11%
Cc1cccc(NC(=O)CCC(=O)N/N=C/c2ccncc2)c1	-18%	22%	16%	?	1%	-4%
Cc1ccc(SCc2cc(=O)[nH]c(Nc3nc(C)c4ccccc4n3)n2)cc1	12µM*	4%	-6%	-7%	?	?
Cc1cccc(NC(=O)c2cc(-c3ccc4c(c3)OCCO4)on2)c1	23µM*	/	/	/	?	-5%
CC[n+]1c(/C=C/c2cc([N+](=O)[O-])ccc2O)ccc2ccccc21	?	33%	-16%	3%	23µM*	?
O=C(COc1ccccc1)N1CCN(C(=O)c2cccs2)CC1	-15%	15%	-18%	1%	-15%	0%
CCc1cccc(C)c1NC(=O)CCCn1c(=O)c2cccn2c2cccnc21	23µM*!	-43%	3%	2%	?	7%
CC(NC(=O)c1cccc(S(=O)(=O)N2CCc3ccccc32)c1)c1ccco1 (stereo not drawn)	?	/	0%	/	18µM*	-17%
C=CCn1c(SCC(=O)NC2CCCC2)nnc1-c1ccccn1	-12%	5.6µM*	4%	-4%	?	9%
Cc1cc(C)c(S(=O)(=O)N2CCOC2CNC(=O)C(=O)NCCc2c[nH]c3ccccc23)c(C)c1 (stereo not drawn)	26µM*	?	?	0%	18µM*	4%
c1ccc(-c2ncc(CSc3nncn3-c3ccccc3)s2)cc1	?	-33%	-1%	16%	18µM*	0%
CCOc1ccc(CCNC(=O)Cn2c(C)c3cnn(-c4ccccc4)c(=O)c3c2C)cc1	-14%	/	/	/	-10%	?
O=C(Nc1ccncc1)c1c(Cl)cccc1Cl	9.2µM*	?	?	?	?	12%
O=C(Cn1nnc(-c2ccccc2)n1)N/N=C/c1cc([N+](=O)[O-])ccc1O	5.8µM*	-4%	-27%	-26%	4.1µM*	-18%
COC(=O)[C@@]1(Cc2ccc(F)cc2)[C@H]2c3cc(C(=O)N4CCCC4)n(Cc4ccc(C(F)(F)F)nc4)c3C[C@H]2CN1C(=O)c1ccccc1	?	25%	?	-16%	?	10%
COc1cccc(CNC(=O)CN2C(=O)N(c3ccccc3C)S(=O)(=O)c3ccccc32)c1	/	/	/	/	/	-49%
SMILES	TDP1 cell CPT	RORg inh	ELG1 DNA repair	VP16 counter	TDP1 cell noCPT	ALOX12 inh
COc1cccc(C(=O)Nc2ccc3c(c2)CN(Cc2cccc(OC)c2OC)C(=O)CO3)c1	/	/	/	/	/	26%
C[C@H](CO)N1C[C@H](C)[C@H](CN(C)Cc2ccncc2)OCc2ccccc2-c2c(n(C)c3ccccc23)C1=O	26µM*	/	/	/	16µM*	0%
Cc1ccccc1OCC(=O)N/N=C/c1cc2ccccc2nc1Cl	15µM*	38%	-28%	-8%	15µM*	-9%
N#Cc1cccc(C(=O)NCCc2cccc3cccnc23)c1	/	/	/	/	/	7%
COc1ccc(CCC(=O)N2CCN(c3nnc4ccc(Cl)cn34)CC2)cc1	/	/	/	/	/	68%
CN(Cc1cc(-c2ccccc2)no1)Cc1ncccc1C(=O)O	/	/	/	/	/	30%
COc1ccccc1N1CCN(C(c2ccccc2)c2nnc(-c3ccccc3Cl)o2)CC1 (stereo not drawn)	29µM*	/	/	/	?	-10%
Cc1cc(C)cc(N2C(N)=NC(N)=NC2c2cccc(Cl)c2)c1 (stereo not drawn)	?	1%	?	?	5.2µM*	?
Cc1nc(N2CCOCC2)c2oc3ccccc3c2n1	?	-23%	-23%	-3%	18µM*	0%
CC(C)=NNC(=O)C(C)Sc1ccccc1 (stereo not drawn)	/	/	/	/	/	0%
